Experiment [1] is described as follows: ATG_TGFb_CIS: Attagene CIS-FACTORIAL HepG2 Assay for human Transforming Growth Factor (TGF) (AID 2282967; active means hit-call score of the fitted dose curve at least 0.9, where 1 is the maximum; inactive means score below 0.9). To be noted: HepG2 Attagene CIS TGFb reporter, mRNA transcription; actives raise or lower the signal. In short, it runs like this:
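Bidirectional fitting relative to DMSO gave the endpoint. Underlying data: reporter mRNA from HepG2 cells carrying transiently transfected cis-regulated reporter constructs, harvested 24 h after dosing and analyzed by RT-PCR and capillary electrophoresis.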

A short description of experiment [2]: ATG_VDRE_CIS: Attagene CIS-FACTORIAL HepG2 Assay for human Vitamin D Receptor Element (VDRE) (AID 2282968; active means hit-call score of the fitted dose curve at least 0.9, where 1 is the maximum; inactive means score below 0.9). As to conditions: HepG2 VDRE cis-reporter transcription, actives raise or lower the signal. Put shortly:
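Compounds were applied for 24 h to HepG2 cells transfected with promoter-regulated reporter units. Total RNA was reverse-transcribed, and reporter amplicons were fluorescently labelled and sized by capillary electrophoresis.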

Experiment [3] addresses Estrogen receptor (Homo sapiens) (UniProt P03372). In words: ATG_ERa_TRANS: Attagene TRANS-FACTORIAL HepG2 Assay for human Estrogen Receptor alpha (ERa) (AID 2282970). As to conditions: HepG2 Attagene TRANS ERa GAL4 reporter, mRNA. In short, it runs like this: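 Gal4-fusion ERa transactivation, measured as reporter transcript level in transiently transfected HepG2 cells. Exposure 24 h; RT-PCR plus capillary electrophoresis with fluorescence detection.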

Experiment [4] has as its target X-box-binding protein 1 (Homo sapiens) (UniProt P17861). In words: ATG_Xbp1_CIS: Attagene CIS-FACTORIAL HepG2 Assay for human X-box Binding Protein 1 (XBP1) (AID 2282972; active means hit-call score of the fitted dose curve at least 0.9, where 1 is the maximum; inactive means score below 0.9). As to conditions: HepG2 XBP1 cis-element reporter, Attagene multiplex; actives raise or lower the signal. Put shortly: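 Read-out: fluorescent reporter mRNA fragments resolved by capillary electrophoresis after RT-PCR. Human HepG2 liver cells carried transfected cis-promoter reporter units and were exposed to chemicals for 24 hours. Gain or loss of signal fitted relative to DMSO baseline.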

Experiment [5] concerns the target Estrogen-related receptor gamma (Homo sapiens) (UniProt P62508). In words: ATG_ERRg_TRANS: Attagene TRANS-FACTORIAL HepG2 Assay for human Estrogen-Related Receptor gamma (ERRg) (AID 2282977).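 Further: hits increase reporter signal over DMSO so potencies reflect activators.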 As to conditions: HepG2 Attagene TRANS reporter, ERRg transactivation. Put shortly:
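Induction of reporter transcripts through a chimeric NR-Gal4 protein is quantified in transfected human HepG2 liver cells after 24 h chemical exposure, using RT-PCR with capillary electrophoresis detection and DMSO as baseline.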

Experiment [6] addresses Glucocorticoid receptor (Homo sapiens) (UniProt P04150). Briefly: ATG_GR_TRANS: Attagene TRANS-FACTORIAL HepG2 Assay for human Glucocorticoid Receptor (GR) (AID 2282978).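 Further: activators score as hits since higher reporter transcript over DMSO is fitted.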 To be noted: HepG2 Attagene TRANS GR reporter, mRNA transcription. Put shortly:
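In this trans-factorial format, exogenous NR-GAL4 chimeric proteins in transfected HepG2 cells regulate GAL4-UAS reporter transcription. After 24 h treatment, reporter mRNA induction relative to DMSO is read by RT-PCR and capillary electrophoresis.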

The target of experiment [7] is Bile acid receptor (Homo sapiens) (UniProt Q96RI1). Briefly: ATG_FXR_TRANS: Attagene TRANS-FACTORIAL HepG2 Assay for Farnesoid X Receptor (FXR) (AID 2282979).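 Further: hits raise reporter mRNA above DMSO so AC50 marks FXR activation.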 To be noted: HepG2 Attagene TRANS FXR-GAL4 reporter transcription. In short, it runs like this:
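HepG2 cells were transiently transfected with GAL4-UAS reporters driven by chimeric NR-Gal4 proteins and dosed for 24 h. Reporter mRNA was quantified by RT-PCR, fluorescent labelling, HpaI digestion and capillary electrophoresis, with gain of signal scored versus DMSO.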

Experiment [8] addresses Oxysterols receptor LXR-beta (Homo sapiens) (UniProt P55055). Briefly: ATG_LXRb_TRANS: Attagene TRANS-FACTORIAL HepG2 Assay for human Liver X Receptor beta (LXRb) (AID 2282981). As to conditions: HepG2 Attagene TRANS GAL4-LXRb reporter, mRNA. Put shortly: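 Multiplexed reporter assay, HepG2, 24 h dosing. Fluorescence of labelled RT-PCR products after capillary electrophoresis gives transcript level; positive fitting direction relative to DMSO.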

Experiment [9] addresses Nuclear receptor subfamily 4 group A member 2 (Homo sapiens) (UniProt P43354). In words: ATG_NURR1_TRANS: Attagene TRANS-FACTORIAL HepG2 Assay for human Nuclear Receptor Related Protein 1 (NURR1) (AID 2282985). As to conditions: HepG2 Attagene TRANS reporter, mRNA readout. In short, it runs like this:
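Endpoint: reporter mRNA increase relative to DMSO. HepG2 cells transfected with reporter units, treated 24 h; RNA processed by RT-PCR, labelling, HpaI digestion and capillary electrophoresis.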

Experiment [10] deals with Transcriptional activator Myb (Homo sapiens) (UniProt P10242). In words: ATG_Myb_CIS: Attagene CIS-FACTORIAL HepG2 Assay for human Myeloblastosis (Myb) Proto-Oncogene Transcription Factor (AID 2282986; active means hit-call score of the fitted dose curve at least 0.9, where 1 is the maximum; inactive means score below 0.9). As to conditions: HepG2 Attagene CIS-FACTORIAL Myb reporter transcription; actives raise or lower the signal. In short, it runs like this: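 Steps: transfect HepG2 with cis-regulated reporter units; dose with chemical for 24 h; isolate RNA, reverse-transcribe, PCR-amplify and FAM-label reporter sequences; digest with HpaI; resolve by capillary electrophoresis. Activity fitted in both directions relative to DMSO.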

Experiment [11] concerns the target Nuclear respiratory factor 1 (Homo sapiens) (UniProt Q16656). Briefly: ATG_NRF1_CIS: Attagene CIS-FACTORIAL HepG2 Assay for human Nuclear Respiratory Factor 1 (NRF1) Orphan Gene (AID 2282987; active means hit-call score of the fitted dose curve at least 0.9, where 1 is the maximum; inactive means score below 0.9). As to conditions: HepG2 NRF1 cis-element reporter, Attagene multiplex; actives raise or lower the signal. In short, it runs like this: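 Fluorescence intensity of labelled reporter cDNA fragments, resolved by capillary electrophoresis, served as readout for NRF1 cis-element activity. Transiently transfected HepG2 cells were dosed for 24 hours; activity in either direction was fitted against DMSO negative control.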

The nature of experiment [12]: ATG_NFI_CIS: Attagene CIS-FACTORIAL HepG2 Assay for human Nuclear Factor I (NFI) (AID 2282989; active means hit-call score of the fitted dose curve at least 0.9, where 1 is the maximum; inactive means score below 0.9). To be noted: HepG2 cis-regulatory reporter, NFI response element transcription; actives raise or lower the signal. In short, it runs like this: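 Cells: human liver HepG2, transiently transfected with promoter-regulated reporter transcription units. Exposure 24 h. Detection: fluorescent RT-PCR products separated by capillary electrophoresis, normalised to DMSO negative control.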

The nature of experiment [13]: ATG_GAL4_TRANS: Attagene TRANS-FACTORIAL HepG2 Assay for GAL4 (Internal Marker) (AID 2282976). As to conditions: HepG2 Attagene TRANS GAL4 internal marker reporter. In short, it runs like this:
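Background-control readout: GAL4-UAS reporter transcript in transiently transfected HepG2 cells after 24 h compound exposure. Measured by RT-PCR, 6-FAM primer extension, HpaI digest and capillary electrophoresis; gain-of-signal fit versus DMSO.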

Experiment [14] concerns the target Oxysterols receptor LXR-alpha (Homo sapiens) (UniProt Q13133). Briefly: ATG_LXRa_TRANS: Attagene TRANS-FACTORIAL HepG2 Assay for human Liver X Receptor alpha (LXRa) (AID 2282980). To be noted: HepG2 Attagene TRANS reporter, LXRa transactivation. Put shortly: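 HepG2 cells transiently transfected with GAL4-UAS reporter units for chimeric NR-Gal4 proteins, exposed to chemicals for 24 h. Reporter mRNA quantified by RT-PCR and capillary electrophoresis; gain of signal fitted relative to DMSO.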

Experiment [15] in a line: ATG_M_06_TRANS: Attagene TRANS-FACTORIAL HepG2 Assay for M06 Transcription Factor (Internal Marker) (AID 2282983). To be noted: HepG2 Attagene TRANS M06 internal marker reporter. Put shortly:
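mRNA levels of a reporter transcript, quantified as FAM fluorescence on capillary electrophoresis, served as readout. HepG2 cells expressing exogenous GAL4-chimera reporter constructs were exposed for 24 h. Gain of signal over DMSO was evaluated.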

Experiment [16] in a line: ATG_M_19_TRANS: Attagene TRANS-FACTORIAL HepG2 Assay for M19 Transcription Factor (Internal Marker) (AID 2282974). To be noted: HepG2 Attagene TRANS-FACTORIAL M19 internal marker reporter. Put shortly: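 Cells: human HepG2, transiently transfected with multiplexed reporter transcription units. Exposure: 24 h. Detection: RT-PCR of reporter mRNA with capillary electrophoresis. Analysis: gain-of-signal vs DMSO.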

The target of experiment [17] is Hepatocyte nuclear factor 4-alpha (Homo sapiens) (UniProt P41235). In words: ATG_HNF4a_TRANS: Attagene TRANS-FACTORIAL HepG2 Assay for human Hepatocyte Nuclear Factor 4 alpha (HNF4a) (AID 2282982). To be noted: HepG2 HNF4a transactivation reporter, mRNA readout. Put shortly: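 Endpoint reflects transcriptional activation of a GAL4-UAS reporter by an HNF4a-GAL4 chimera in transfected HepG2 cells, 24 h post-dosing. Fluorescence from RT-PCR products separated by capillary electrophoresis; DMSO baseline.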
Chain of Hepatocyte nuclear factor 4-alpha (Homo sapiens) (P41235 whole entry, looked up, the tested form may be a part): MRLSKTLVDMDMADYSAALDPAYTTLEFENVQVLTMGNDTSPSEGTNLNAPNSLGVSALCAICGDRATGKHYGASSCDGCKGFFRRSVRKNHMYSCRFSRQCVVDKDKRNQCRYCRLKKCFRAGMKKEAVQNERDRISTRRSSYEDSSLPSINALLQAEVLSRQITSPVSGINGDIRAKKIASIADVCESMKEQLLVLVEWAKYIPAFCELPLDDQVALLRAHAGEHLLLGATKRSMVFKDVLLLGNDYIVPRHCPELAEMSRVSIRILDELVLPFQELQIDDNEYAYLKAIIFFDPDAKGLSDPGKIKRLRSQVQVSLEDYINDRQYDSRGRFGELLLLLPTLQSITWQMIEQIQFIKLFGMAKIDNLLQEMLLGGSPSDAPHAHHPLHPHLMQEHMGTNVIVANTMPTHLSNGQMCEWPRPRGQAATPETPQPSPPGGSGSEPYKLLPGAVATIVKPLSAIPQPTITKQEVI

Experiment [18] addresses Steroid hormone receptor ERR1 (Homo sapiens) (UniProt P11474). Briefly: ATG_ERRa_TRANS: Attagene TRANS-FACTORIAL HepG2 Assay for human Estrogen-Related Receptor alpha (ERRa) (AID 2282971). To be noted: HepG2 Attagene TRANS reporter, ERRa transactivation. In short, it runs like this: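 HepG2 cells transiently transfected with GAL4-UAS reporter units and chimeric NR-Gal4 constructs; after 24 hour compound incubation, reporter mRNA quantified by RT-PCR, fluorescent labelling and capillary electrophoresis, gain of signal versus DMSO.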

The target of experiment [19] is Nuclear receptor subfamily 1 group I member 3 (Homo sapiens) (UniProt Q14994). Briefly: ATG_CAR_TRANS: Attagene TRANS-FACTORIAL HepG2 Assay for human Constitutive Androstane Receptor (CAR) (AID 2282969).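 Further: activators raise reporter mRNA above DMSO so AC50 marks induction.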 As to conditions: HepG2 Attagene TRANS-FACTORIAL CAR reporter. In short, it runs like this: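 Transiently transfected HepG2, multiplex TRANS reporters (CAR-Gal4 chimera driving GAL4-UAS reporter). 24 h dosing. Readout: reporter transcript by RT-PCR + capillary electrophoresis, fluorescence intensity; positive direction vs DMSO.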
Chain of Nuclear receptor subfamily 1 group I member 3 (Homo sapiens) (Q14994 whole entry, looked up, the tested form may be a part): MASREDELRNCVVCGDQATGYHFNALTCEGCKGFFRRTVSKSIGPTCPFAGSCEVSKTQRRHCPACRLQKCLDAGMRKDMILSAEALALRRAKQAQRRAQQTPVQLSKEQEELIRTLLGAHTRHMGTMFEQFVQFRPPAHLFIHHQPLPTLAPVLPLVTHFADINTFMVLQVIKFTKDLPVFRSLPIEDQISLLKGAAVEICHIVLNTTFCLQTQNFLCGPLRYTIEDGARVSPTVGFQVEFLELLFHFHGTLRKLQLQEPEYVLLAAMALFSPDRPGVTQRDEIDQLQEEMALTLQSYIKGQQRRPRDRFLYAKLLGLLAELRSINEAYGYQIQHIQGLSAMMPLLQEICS

The nature of experiment [20]: ATG_M_32_TRANS: Attagene TRANS-FACTORIAL HepG2 Assay for M32 Transcription Factor (Internal Marker) (AID 2282984). To be noted: HepG2 Attagene TRANS M32 internal marker reporter. In short, it runs like this:
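Internal-marker readout from a multiplexed transcription reporter panel. HepG2 cells were transfected with GAL4-UAS reporter units, treated 24 hours, and reporter transcript levels determined by fluorescence after RT-PCR and capillary separation.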

Molecules are shown by their SMILES. Records with an inconclusive call do not appear. Calls of active or inactive are those of the source. How the source made its calls, unless noted: active means hit-call score of the fitted dose curve at least 0.9, where 1 is the maximum; inconclusive means response in the unintended direction; inactive means score below 0.9.

The AC50 is the concentration at which the activity in the assay is half-maximal.

Chain of Steroid hormone receptor ERR1 (Homo sapiens) (P11474 whole entry, looked up, the tested form may be a part): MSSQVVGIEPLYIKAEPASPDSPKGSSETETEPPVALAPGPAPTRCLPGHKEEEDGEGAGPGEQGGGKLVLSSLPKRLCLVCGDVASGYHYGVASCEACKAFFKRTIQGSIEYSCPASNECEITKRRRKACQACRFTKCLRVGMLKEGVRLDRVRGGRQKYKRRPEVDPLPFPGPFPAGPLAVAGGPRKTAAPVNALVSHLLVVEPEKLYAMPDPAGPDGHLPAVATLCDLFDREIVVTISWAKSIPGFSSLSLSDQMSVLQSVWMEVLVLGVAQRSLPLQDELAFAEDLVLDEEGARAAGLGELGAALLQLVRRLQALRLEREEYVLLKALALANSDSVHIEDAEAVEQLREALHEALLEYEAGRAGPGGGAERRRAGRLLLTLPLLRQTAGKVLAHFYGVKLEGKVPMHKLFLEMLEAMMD
Chain of Nuclear receptor subfamily 4 group A member 2 (Homo sapiens) (P43354 whole entry, looked up): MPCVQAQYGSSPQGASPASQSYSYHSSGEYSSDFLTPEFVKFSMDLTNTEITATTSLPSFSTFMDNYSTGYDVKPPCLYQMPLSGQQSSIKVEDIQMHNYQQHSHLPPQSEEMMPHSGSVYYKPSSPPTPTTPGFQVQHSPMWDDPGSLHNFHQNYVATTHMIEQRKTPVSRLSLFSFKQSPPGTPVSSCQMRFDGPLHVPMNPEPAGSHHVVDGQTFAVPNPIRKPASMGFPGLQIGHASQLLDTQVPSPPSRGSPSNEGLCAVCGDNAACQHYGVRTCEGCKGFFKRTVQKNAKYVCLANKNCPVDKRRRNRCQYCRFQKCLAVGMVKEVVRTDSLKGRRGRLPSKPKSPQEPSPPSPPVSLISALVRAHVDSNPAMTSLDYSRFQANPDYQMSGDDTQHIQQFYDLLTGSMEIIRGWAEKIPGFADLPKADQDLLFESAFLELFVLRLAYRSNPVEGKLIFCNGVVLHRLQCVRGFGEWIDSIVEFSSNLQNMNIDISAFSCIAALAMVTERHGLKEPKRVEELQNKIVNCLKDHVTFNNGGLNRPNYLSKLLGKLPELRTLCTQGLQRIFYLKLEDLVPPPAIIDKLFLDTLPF
Chain of Estrogen receptor (Homo sapiens) (P03372 whole entry, looked up, the tested form may be a part): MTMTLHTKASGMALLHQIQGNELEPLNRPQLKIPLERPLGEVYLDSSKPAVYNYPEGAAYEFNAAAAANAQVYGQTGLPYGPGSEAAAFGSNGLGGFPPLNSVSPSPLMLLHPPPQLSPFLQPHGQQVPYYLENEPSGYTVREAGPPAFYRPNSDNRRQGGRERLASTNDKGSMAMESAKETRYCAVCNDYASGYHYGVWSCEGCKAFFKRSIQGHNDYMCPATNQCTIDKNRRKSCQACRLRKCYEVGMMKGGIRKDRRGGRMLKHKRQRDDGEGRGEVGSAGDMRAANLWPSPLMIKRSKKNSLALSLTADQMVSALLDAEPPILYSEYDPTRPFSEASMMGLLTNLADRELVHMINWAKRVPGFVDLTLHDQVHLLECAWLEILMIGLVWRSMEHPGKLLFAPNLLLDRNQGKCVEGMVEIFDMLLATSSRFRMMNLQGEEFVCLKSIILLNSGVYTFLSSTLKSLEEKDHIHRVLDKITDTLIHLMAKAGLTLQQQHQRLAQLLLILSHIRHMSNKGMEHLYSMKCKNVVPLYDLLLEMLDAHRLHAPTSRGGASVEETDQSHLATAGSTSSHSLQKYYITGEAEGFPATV
Chain of X-box-binding protein 1 (Homo sapiens) (P17861 whole entry, looked up, the tested form may be a part): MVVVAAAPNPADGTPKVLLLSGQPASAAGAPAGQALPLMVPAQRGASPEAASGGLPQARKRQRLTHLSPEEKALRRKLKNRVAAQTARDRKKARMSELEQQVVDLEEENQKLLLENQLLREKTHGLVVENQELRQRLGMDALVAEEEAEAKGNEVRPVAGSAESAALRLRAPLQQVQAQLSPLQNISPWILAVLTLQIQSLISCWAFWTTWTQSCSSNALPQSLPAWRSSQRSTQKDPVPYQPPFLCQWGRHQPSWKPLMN
Chain of Bile acid receptor (Homo sapiens) (Q96RI1 whole entry, looked up, the tested form may be a part): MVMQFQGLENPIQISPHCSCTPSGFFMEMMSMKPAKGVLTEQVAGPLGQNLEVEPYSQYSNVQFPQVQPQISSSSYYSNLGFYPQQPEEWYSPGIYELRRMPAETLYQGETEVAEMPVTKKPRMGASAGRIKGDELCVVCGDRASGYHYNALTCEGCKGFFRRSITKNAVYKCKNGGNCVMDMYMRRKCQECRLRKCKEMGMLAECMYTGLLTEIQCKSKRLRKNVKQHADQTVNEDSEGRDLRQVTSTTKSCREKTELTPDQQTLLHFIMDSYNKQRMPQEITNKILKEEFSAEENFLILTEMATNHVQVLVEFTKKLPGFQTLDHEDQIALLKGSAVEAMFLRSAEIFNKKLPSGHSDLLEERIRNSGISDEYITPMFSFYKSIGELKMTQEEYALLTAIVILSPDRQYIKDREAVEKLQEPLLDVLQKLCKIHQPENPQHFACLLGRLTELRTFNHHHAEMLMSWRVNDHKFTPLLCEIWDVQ
Chain of Oxysterols receptor LXR-beta (Homo sapiens) (P55055 whole entry, looked up, the tested form may be a part): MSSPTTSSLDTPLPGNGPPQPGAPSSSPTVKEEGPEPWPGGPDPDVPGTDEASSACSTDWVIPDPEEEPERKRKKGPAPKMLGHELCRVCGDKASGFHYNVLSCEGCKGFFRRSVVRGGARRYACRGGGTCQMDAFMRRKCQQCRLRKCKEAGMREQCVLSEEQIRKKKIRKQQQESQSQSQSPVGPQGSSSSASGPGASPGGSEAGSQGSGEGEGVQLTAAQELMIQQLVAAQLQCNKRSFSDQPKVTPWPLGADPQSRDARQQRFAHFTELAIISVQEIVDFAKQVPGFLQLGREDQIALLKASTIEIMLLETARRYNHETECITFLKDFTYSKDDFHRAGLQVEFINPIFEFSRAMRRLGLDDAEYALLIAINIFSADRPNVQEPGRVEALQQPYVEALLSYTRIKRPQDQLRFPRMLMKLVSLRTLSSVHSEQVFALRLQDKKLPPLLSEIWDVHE
Chain of Glucocorticoid receptor (Homo sapiens) (P04150 whole entry, looked up, the tested form may be a part): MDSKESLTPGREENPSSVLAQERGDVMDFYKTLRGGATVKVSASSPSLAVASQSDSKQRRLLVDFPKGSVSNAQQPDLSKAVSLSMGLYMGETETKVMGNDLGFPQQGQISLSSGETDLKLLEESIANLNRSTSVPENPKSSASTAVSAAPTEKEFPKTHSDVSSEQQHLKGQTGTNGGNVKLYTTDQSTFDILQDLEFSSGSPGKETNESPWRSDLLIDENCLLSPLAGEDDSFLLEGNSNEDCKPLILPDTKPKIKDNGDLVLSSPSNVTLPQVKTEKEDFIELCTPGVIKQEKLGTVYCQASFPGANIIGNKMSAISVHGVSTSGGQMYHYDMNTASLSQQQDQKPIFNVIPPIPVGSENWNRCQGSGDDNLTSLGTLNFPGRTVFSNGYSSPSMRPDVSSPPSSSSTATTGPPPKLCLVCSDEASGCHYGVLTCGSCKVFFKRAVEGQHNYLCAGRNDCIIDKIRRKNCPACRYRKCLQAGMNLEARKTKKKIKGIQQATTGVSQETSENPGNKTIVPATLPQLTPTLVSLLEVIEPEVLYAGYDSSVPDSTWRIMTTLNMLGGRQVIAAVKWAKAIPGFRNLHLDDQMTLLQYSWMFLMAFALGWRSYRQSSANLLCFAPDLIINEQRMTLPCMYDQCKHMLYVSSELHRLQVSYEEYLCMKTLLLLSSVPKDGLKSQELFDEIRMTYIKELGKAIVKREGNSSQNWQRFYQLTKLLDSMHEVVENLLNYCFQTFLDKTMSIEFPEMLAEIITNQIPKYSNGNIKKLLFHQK
Chain of Nuclear respiratory factor 1 (Homo sapiens) (Q16656 whole entry, looked up, the tested form may be a part): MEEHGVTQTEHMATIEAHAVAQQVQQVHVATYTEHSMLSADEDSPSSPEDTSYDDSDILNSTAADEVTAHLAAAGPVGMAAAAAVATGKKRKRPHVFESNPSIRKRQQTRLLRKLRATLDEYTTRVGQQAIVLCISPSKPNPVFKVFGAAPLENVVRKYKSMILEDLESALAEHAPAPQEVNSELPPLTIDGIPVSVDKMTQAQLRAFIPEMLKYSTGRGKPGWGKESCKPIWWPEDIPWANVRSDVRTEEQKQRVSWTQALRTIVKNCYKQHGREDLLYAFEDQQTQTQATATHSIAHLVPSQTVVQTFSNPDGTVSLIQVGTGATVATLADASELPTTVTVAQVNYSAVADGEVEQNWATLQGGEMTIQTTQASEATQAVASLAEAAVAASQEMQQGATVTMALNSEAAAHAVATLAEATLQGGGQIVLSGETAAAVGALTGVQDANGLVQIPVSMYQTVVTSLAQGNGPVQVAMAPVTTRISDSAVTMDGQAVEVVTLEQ

With `CCCOc1ccc(S(=O)(=O)N2CCN(CC)CC2)cc1-c1nc2c(CC)n(Cc3ccccn3)nc2c(=O)[nH]1`, the outcome in experiment [1], in experiment [3], in [4], in experiment [5], in experiment [6] and in experiment [7] was inactive. Further, the call in [8], in experiment [9], in experiment [10], in [11] and in experiment [12] was inactive. Moreover, in experiment [2], the AC50 was 2.51 µM (active).

Take `Cc1ccc(S(=O)(=O)NC(=O)NN2CCCCCC2)cc1`: the compound was classed as inactive in experiment [1], in experiment [2], in experiment [3], in [4], in [13] and in experiment [6]. For the same compound, the compound was called inactive in experiment [14], in experiment [8], in experiment [15], in [9], in experiment [10] and in experiment [11]. Besides, the call in experiment [12] was inactive.

In the case of `Cc1ncc([C@@H](CCCCCCc2ccc3c(n2)NCCC3)CC(=O)O)cn1`, the call in experiment [1], in [2], in experiment [4], in experiment [16], in experiment [13] and in experiment [7] was inactive. Besides, the call in experiment [14], in experiment [8], in [17], in experiment [9], in [10] and in experiment [11] was inactive. For the same compound, in [12], the result was inactive.

With `Nc1ccn([C@@H]2O[C@H](CO)[C@@H](O)[C@@H]2O)c(=O)n1`, the outcome in experiment [1], in experiment [2], in experiment [4], in experiment [16], in experiment [13] and in experiment [14] was inactive. Also, the result in [8], in experiment [10], in experiment [11] and in experiment [12] was inactive. For the same compound, the concentration at half-maximal activity (AC50) in experiment [3] is 40 µM (active).

Consider `CCCCCCOC(=O)CC(CC(=O)OCCCCCC)(OC(=O)CCC)C(=O)OCCCCCC`, for which the result in [1], in experiment [2], in [18], in [4], in [13] and in experiment [17] was inactive. For the same compound, the result in [9], in [10], in experiment [11] and in experiment [12] was inactive.

As to `OCCOCCOCCO`, the compound was classed as inactive in [1], in [2], in experiment [19], in [3], in experiment [4] and in experiment [16]. Also, the result in experiment [6], in experiment [15], in experiment [20], in experiment [9], in [10] and in experiment [11] was inactive. The result in [12] was inactive.

As to `CC(C)CC(C)O` (stereo not drawn), the outcome in experiment [1], in experiment [2], in [19], in [4], in experiment [16] and in experiment [13] was inactive. Besides, the outcome in [17], in experiment [10], in experiment [11] and in experiment [12] was inactive.

Take `FC(F)(F)COC(OCC(F)(F)F)OCC(F)(F)F`: the outcome in [1], in experiment [2], in experiment [19], in experiment [3], in experiment [18] and in experiment [4] was inactive. For the same compound, the result in [13], in [5], in [6], in [7], in experiment [8] and in experiment [15] was inactive. The result in [9], in experiment [10], in [11] and in experiment [12] was inactive.

The record behind these values is PubChem BioAssay (EPA / NIEHS).
